Out of some 5,500 compounds screened, about 2,000 (36%) were called active. Another 18% or so got no clear call; they are omitted. No stated cut-off is given here; in the data, active means normalized growth mostly below about 0.91 (no sharp cut-off); inconclusive means no clear call, values can overlap the other calls; inactive means mostly above about 0.92. Some of the results follow.
Assay: chemical genetic growth profiling, strain panel (AID 1159580);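 further: tested at 20 µM; growth read once vehicle control cultures reached saturation at 30 °C; 1 = growth at the plate median or of vehicle wells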
Details: S. cerevisiae deletion strains, growth OD
[1] = locus YAL013W, strain DEP1, stronger effect = lower value
[2] = locus YBR229C, strain ROT2, stronger effect = lower value
[3] = locus YDL101C, strain DUN1, stronger effect = lower value
[4] = locus YDR150W, strain NUM1, stronger effect = lower value
[5] = locus YEL061C, strain CIN8, stronger effect = lower value
[6] = locus YGR078C, strain PAC10, stronger effect = lower value
[7] = locus YHR030C, strain SLT2, stronger effect = lower value
[8] = locus YHR087W, strain rtc3, stronger effect = lower value
[9] = locus YJR043C, strain POL32, stronger effect = lower value
[10] = locus YJR075W, strain HOC1, stronger effect = lower value
[11] = locus YKL190W, strain CNB1, stronger effect = lower value
[12] = locus YLR039C, strain RIC1, stronger effect = lower value
[13] = locus YLR058C, strain SHM2 (second series), stronger effect = lower value
[14] = locus YLR085C, strain ARP6, stronger effect = lower value
[15] = locus YLR262C, strain YPT6, stronger effect = lower value
[16] = locus YML094W, strain GIM5, stronger effect = lower value
[17] = locus YMR219W, strain ESC1, stronger effect = lower value
[18] = locus YMR263W, strain SAP30, stronger effect = lower value
[19] = locus YNL153C, strain GIM3, stronger effect = lower value
[20] = locus YNL298W, strain CLA4 (second series), stronger effect = lower value
[21] = locus YNL322C, strain KRE1, stronger effect = lower value
[22] = locus YNR030W, strain Alg12, stronger effect = lower value
[23] = locus YPL055C, strain LGE1, stronger effect = lower value
[24] = locus YPL241C, strain CIN2, stronger effect = lower value
[25] = locus YPR135W, strain CTF4, stronger effect = lower value

Measured: normalized growth

Cn1c(Sc2ccc(C(F)(F)F)cc2[N+](=O)[O-])nnc1C(F)(F)F
inactive: [1] 1 | [2] 1.01 | [3] 1.02 | [4] 0.988 | [5] 1 | [6] 1.01 | [7] 1.04 | [8] 1 | [9] 1 | [10] 0.973 | [11] 1.01 | [12] 1.02 | [13] 1.01 | [14] 1.05 | [15] 1.01 | [16] 1.05 | [17] 0.996 | [18] 0.994 | locus YNL128W, strain TEP1, stronger effect = lower value 0.994 | [19] 1 | [20] 0.993 | [21] 1 | [22] 1.02 | locus YOL006C, strain TOP1, stronger effect = lower value 0.899 | [23] 1.01 | [24] 1.11 | [25] 1.05

O=[N+]([O-])c1cc(C(F)(F)F)ccc1Sc1ccc(Cl)cc1
inactive: [1] 1 | [2] 1.01 | [3] 1 | locus YDL134C, strain PPH21, stronger effect = lower value 0.98 | [4] 0.957 | [5] 1.01 | [6] 1.01 | [7] 0.901 | [8] 1.01 | [9] 1 | [10] 1.02 | [11] 1.01 | [12] 0.928 | [13] 1 | [15] 0.967 | [16] 0.97 | [17] 1.01 | [18] 1.01 | [19] 1.02 | [20] 0.995 | [21] 0.996 | [22] 0.978 | [23] 1.04 | [24] 0.967 | [25] 0.97
active: [14] 0.757
